Source: PubChem (National Center for Advancing Translational Sciences (NCATS))
Rows were chosen to be rich in hits. Some 9% of all compounds tested hit in one or more screens of this group.
HTT aggregate – qHTS Multiplex Assay to Identify Dual Action Probes in a Cell Model of Huntington: Aggregate Formation (GFP); PC12 HttQ103-GFP aggregates, Acumen cytometry, 40 h; Potency, µM (top dose mostly 46.1 µM), without a hit: at the top dose activity change, negative = inhibition, most hits filed as inhibitors; 1.1% of 220,000 active; AID 1688, 2009; also: % is scaled to controls: 0 for no effect and ±100 for the full control effect; nearly all actives have a fitted effect of over 60% in size
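Aggregate formation scored by laser-scanning cytometer (488 excitation, 500–530 emission) in lysed PC12 cells expressing Q103-GFP after 100 nM tebufenozide induction; library tested in dose series, with ATPLite reagent added in the multiplex.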
Lamin A splicing – qHTS Assay for Modulators of Lamin A Splicing; HeLa LMNA splicing GFP/RFP minigene ratio, 48 h; Potency, µM (highest dose often 46.1 µM), without a hit: top-dose ratio change, negative = inhibition, hits mostly inhibitors; AID 1487, 2009; 0.01% of 200,000 active; active = well fitted inhibition curve with a large enough effect in the signal ratio, with a control signal flat, not every such curve was filed as active; inconclusive = small, poorly fitted or top-dose-only effect, or effect the other way, or a change in a side signal; the % refers to the signal ratio; also: % is scaled to controls: 0 for no effect and ±100 for the full control effect
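S3 HeLa stable clones carrying a lamin A-EGFP splicing minigene plus DsRed2 were seeded at 600 cells/well in Opti-MEM with 2% FBS, pin-dosed and incubated 48 h at 37°C. Acumen cytometry (488 nm) gave the GFP/RFP total-intensity ratio.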
ALDH1A1 inh – qHTS Assay for Inhibitors of Aldehyde Dehydrogenase 1 (ALDH1A1) | Potency, µM (top dose mostly 75.3 µM), inactives show top-dose activity, negative = inhibition, hits mostly inhibitors | 7.3% of 220,000 active | Purified ALDH1A1, NADH fluorescence, propionaldehyde substrate | AID 1030, 2008; active = well fitted inhibition curve with a large enough effect, not every such curve was filed as active; inconclusive = small, poorly fitted or top-dose-only effect, or another doubt; inactive = no such curve, though single readings can be large or run the other way;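 also: plate controls were no enzyme wells and a reference inhibitor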
Target sequence (P00352 whole entry, looked up): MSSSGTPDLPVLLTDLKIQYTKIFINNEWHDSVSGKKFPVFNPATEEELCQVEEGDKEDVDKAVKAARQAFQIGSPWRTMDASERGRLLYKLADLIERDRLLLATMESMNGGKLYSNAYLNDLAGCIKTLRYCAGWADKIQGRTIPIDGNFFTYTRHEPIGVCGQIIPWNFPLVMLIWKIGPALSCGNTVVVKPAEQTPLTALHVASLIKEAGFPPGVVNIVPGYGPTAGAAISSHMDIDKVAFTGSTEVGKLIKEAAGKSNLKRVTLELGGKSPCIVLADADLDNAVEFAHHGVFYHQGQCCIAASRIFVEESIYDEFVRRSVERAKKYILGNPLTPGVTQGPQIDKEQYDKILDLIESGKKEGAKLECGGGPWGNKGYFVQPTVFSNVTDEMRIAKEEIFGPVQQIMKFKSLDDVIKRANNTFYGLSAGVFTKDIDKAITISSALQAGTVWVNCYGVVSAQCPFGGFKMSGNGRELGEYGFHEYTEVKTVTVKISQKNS
HTT ATP protect – qHTS Multiplex Assay to Identify Dual Action Probes in a Cell Model of Huntington: Cytoprotection (ATP) | PC12 HTT-Q103 induced, cytoprotection, ATP luminescence, 40 h | Potency, µM (doses to about 56.4 µM), inactives show cytoprotection (ATP increase), most hits filed as activators | 0.14% of 230,000 active; also: % of control where 0% means no effect; nearly all actives have a fitted effect of over 45% in size
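Cells were plated at 1500 per well in phenol red-free DMEM with 5% equine and 5% calf serum. Tebufenozide (100 nM final) and compounds were added, then ATPlite reagent, and luminescence was read.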
HPGD inh – qHTS Assay for Inhibitors of HPGD (15-Hydroxyprostaglandin Dehydrogenase) | 4.3% of 150,000 active | purified HPGD, NADH fluorescence kinetic, PGE2 substrate | Potency, µM, without a hit: top-dose activity change, negative = inhibition, usual class: inhibitors | AID 894, 2007; active = well fitted inhibition curve with a large enough effect, not every such curve was filed as active; inconclusive = small, poorly fitted or top-dose-only effect, or another doubt; inactive = no such curve, though single readings can be large or run the other way; also: % is scaled to controls: 0 for no effect and ±100 for the full control effect
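NADH formation kinetics: reaction with 30 uM PGE2 and 1 mM NAD+ (final), 20 nM enzyme, Tris-HCl pH 8 with Tween 20, after 15 min compound preincubation at room temperature. Fluorescence change, last versus first of five reads.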
KinaseGlo FLuc – Counterscreen for Luciferase (Kinase-Glo TM) Inhibition; Luciferin 4-monooxygenase (Photuris pensylvanica), Q27757; Kinase-Glo luciferase, ATP luminescence, 8 min; Potency, µM (series often up to 38.3 µM), inactives show at the highest dose activity change, negative = inhibition, usual class: inhibitors; 0.28% of 200,000 active; AID 1379, 2008; also: % is scaled to controls: 0 for no effect and ±100 for the full control effect; nearly all actives have a fitted effect of over 60% in size
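Recombinant Kinase-Glo luciferase, 10 uM ATP (linear range), luciferin; imidazole pH 7.2 / KCl / MgCl2 / Tween / BSA buffer; 8 min RT; luminescence.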
* hit, by the source's call; u = inconclusive; x = no result given; [ ] = dose if it differs, or a comment. Unless noted, calls follow the shape of the dose curve; as a rule, active = well fitted curve in the direction sought with a large enough effect; inconclusive = small, poorly fitted or top-dose-only effect, or another doubt; inactive = no such curve, though single readings can be large; an effect the other way counts as inactive or inconclusive. Potency is read from the fitted curve at half-maximal effect.

SMILES	HTT aggregate	Lamin A splicing	ALDH1A1 inh	HTT ATP protect	HPGD inh	KinaseGlo FLuc
O=C(NC(=S)Nc1cccc(NC(=O)c2ccccc2)c1)c1cccc([N+](=O)[O-])c1	4%	-13%	u	4%[10 µM]	-5%	2%
BrC/C=C/CBr	x	x	25µM*	-10%	-2%	x
COc1ccc(Oc2ncc3nc(CCc4ccccc4)c(=O)n(C)c3n2)cc1	x	x	u	-64%	-5%	-1%
COc1ccc(CNc2ccnc(-c3ccc(N(C)C)cc3)n2)c(OC)c1	x	u	u	-80%	x	x
Cc1ccc(NC(=O)COC(=O)CC2CCCC2)cc1Cl	28%	-18%[46 µM]	22µM*	-17%[10 µM]	x	1%
CCCN(CCC)C(=O)c1ccc2c(=O)n(Cc3ccco3)c(=S)[nH]c2c1	16%	u	25µM*	-22%[10 µM]	x	5%
O=C(CCN1CCOCC1)c1ccc(Br)cc1	3%[9.22 µM]	u	0.1µM*	14%[10 µM]	x	-1%
CC(C)COC(=O)C1C(=O)CC(C)(O)C(C(=O)OCC(C)C)C1c1cccnc1 (configuration not stated)	6%	u	7%	-5%	-1%	-6%
CCOc1ccc(CNS(=O)(=O)c2cc3c(cc2C)NC(=O)CO3)cc1	x	-7%[46 µM]	x	x	x	x
CC1C/C(=N\NC(=O)c2cccnc2)CC(C)(C)C1 (configuration not stated)	-9%	x	u	5%[10 µM]	x	2%
CCOC(=O)c1cc(C)nc(SC)c1C#N	17%[9.22 µM]	x	40µM*	2%[10 µM]	x	x
COC(=O)[C@H](Cc1ccccc1)NC(=O)O[C@@H]1C(=O)c2cc(Br)ccc2O[C@H]1c1cccc(OC)c1	18%	10%	u	-2%	-10%	5%
Cc1sc2ncnc(N=Nc3c(O)[nH]c4ccccc34)c2c1C	-7%	-13%	u	-10%[10 µM]	0%	-4%
CCN(CC)S(=O)(=O)c1ccc(Oc2ccccc2)cc1	16µM*	u	3%	-9%	-16%	-4%
COc1cc(/C=N/NS(=O)(=O)c2ccc(C)c([N+](=O)[O-])c2)ccc1O	27%	-4%[46 µM]	13µM*	7%	x	5%
CC(=O)OCC1OC(C#CCC2CCCCC2)C=CC1OC(C)=O (configuration not stated)	x	x	4.5µM*	22%[10 µM]	x	x
NC(=O)c1c(NC(NC(=O)c2ccco2)C(=O)c2ccc(Cl)cc2)sc2c1CCCC2 (configuration not stated)	-15%	-5%	18µM*	-44%	-20%	-1%
O=C(c1ccc2c(c1)OCO2)C1CCCN(Cc2cn[nH]c2-c2ccccc2)C1 (configuration not stated)	9%	x	-6%	-33%	x	-1%
O=C(Nc1ccccc1)Nc1ncc([N+](=O)[O-])s1	11µM*	u	u	14%[10 µM]	x	-6%
CCc1nnc(NC(=O)CSc2n[nH]c(-c3ccccc3O)n2)s1	1%[9.22 µM]	x	u	17%[10 µM]	x	-1%
CCCCC(=O)Nc1cccc(-c2nn3c(C)nnc3s2)c1	u	-13%	2%	7%	16µM*	1%
CC(C)c1ccc(NC(=S)Nc2ccc3cn[nH]c3c2)cc1	-16%	0%[46 µM]	19µM*	-14%	x	2%
O=C(CCN1CCC(c2ccccc2)C1)c1ccccc1 (configuration not stated)	6%	u	1.4µM*	-19%	-22%	-5%
COc1ccc(NC(=O)CC2C(=O)N(c3ccc(F)cc3)C(=S)N2NC(=O)c2ccccc2)cc1 (configuration not stated)	25%	u	-3%	-15%[10 µM]	1%	-1%
CCCc1[nH]nc2c1C(c1cccnc1)C(C#N)=C(N)O2 (configuration not stated)	-2%	-4%	14µM*	-34%	-6%	2%
SMILES	HTT aggregate	Lamin A splicing	ALDH1A1 inh	HTT ATP protect	HPGD inh	KinaseGlo FLuc
Cc1ccc(S(=O)(=O)/N=S(/c2ccccc2)C(C)C)cc1 (configuration not stated)	7%[9.22 µM]	u	19µM*	9%[10 µM]	x	x
C=CCn1c(-c2ccc([N+](=O)[O-])cc2)n[nH]c1=S	-9%	7%	-9%	2%[10 µM]	-19%	1%
O=C1C2C3C=CC(C3)C2C(=O)N1CCc1ccccc1 (configuration not stated)	20%	13%	11µM*	-17%[10 µM]	-23%	-1%
CC(=O)c1ccc(-n2nnnc2SCC(=O)N2CCc3ccccc3C2)cc1	-11%	u	u	-16%[1.9 µM]	-14%	-2%
CCC(C)N1CC23C=CC(O2)C(C(=O)OC)C3C1=O (configuration not stated)	-3%	3%	0%	35%[10 µM]	1%	-4%
CCOC(=O)C1CCCN(S(=O)(=O)c2ccc(S(N)(=O)=O)cc2)C1 (configuration not stated)	7%	9%[46 µM]	u	-12%	x	9%
Cc1nnc(NC(=O)C2c3ccccc3Oc3ccccc32)s1	u	u	-14%	-17%[10 µM]	22µM*	2%
COCCn1c(=O)c(CCc2ccccc2)nc2cnc(N3CCOCC3)nc21	x	-1%	u	-18%	x	x
Cc1nc(NS(=O)(=O)c2ccccc2)sc1NC(=O)OCCN(C)C	-2%	1%	14µM*	1%	-4%	-1%
O=C(N/N=C/C=C/c1ccccc1[N+](=O)[O-])c1cc(-c2ccccc2)n[nH]1	-2%	u	u	x	25µM*	3%
NS(=O)(=O)c1ccc(CCNC(=O)CCC2COc3ccccc3O2)cc1 (configuration not stated)	-1%	-10%	10%	-12%[10 µM]	-9%	-1%
CC(=O)c1ccc(NS(=O)(=O)Cc2ccc(Cl)cc2)cc1	6%	-7%	-8%	1%	-11%	-6%
Clc1ccc(-c2nnc3sc(-c4ccc(Br)o4)nn23)cc1	-12%	7%	6%	7%[10 µM]	u	0%
O=C1c2cccc3c([N+](=O)[O-])c(O)cc(c23)C(=O)N1Nc1ccccc1	19%	u	u	5%	x	-1%
COc1nc(N/N=C/c2cc3c(cc2Br)OCO3)nc(N2CCOCC2)n1	9%	-1%	7.9µM*	8%	x	x
COc1ccc(OCCC(=O)N2CCOCC2)cc1	4%	3%[46 µM]	8%	16%[10 µM]	x	-1%
CCOC(=O)c1sc(NS(=O)(=O)c2ccccc2)nc1C	-4%	4%	-14%	-17%	-12%	-3%
Nc1cc(S(=O)(=O)Nc2ccc(Cl)cc2)ccc1N1CCOCC1	15%[9.22 µM]	x	x	33%[10 µM]	x	x
COc1ccc(-n2c(=S)[nH]c3cc(C(=O)Nc4ccc(OC)c(OC)c4)ccc3c2=O)cc1	-3%	-7%	-2%	-5%[10 µM]	-14%	-1%
